Drawing on PubChem BioAssay AID2284189 (EPA ToxCast), this text covers AC50 for one compound.

SMILES strings stand for the structures. The source made the active and inactive calls. The calls were made as follows: active = hit-call score of the fitted dose curve at least 0.9, where 1 is the maximum; inactive = score below 0.9.

rat Glutamate (Kainate, Non-Selective), conducted at France lab site, Grik1 (gene 29559), sequence (P22756 whole entry, looked up): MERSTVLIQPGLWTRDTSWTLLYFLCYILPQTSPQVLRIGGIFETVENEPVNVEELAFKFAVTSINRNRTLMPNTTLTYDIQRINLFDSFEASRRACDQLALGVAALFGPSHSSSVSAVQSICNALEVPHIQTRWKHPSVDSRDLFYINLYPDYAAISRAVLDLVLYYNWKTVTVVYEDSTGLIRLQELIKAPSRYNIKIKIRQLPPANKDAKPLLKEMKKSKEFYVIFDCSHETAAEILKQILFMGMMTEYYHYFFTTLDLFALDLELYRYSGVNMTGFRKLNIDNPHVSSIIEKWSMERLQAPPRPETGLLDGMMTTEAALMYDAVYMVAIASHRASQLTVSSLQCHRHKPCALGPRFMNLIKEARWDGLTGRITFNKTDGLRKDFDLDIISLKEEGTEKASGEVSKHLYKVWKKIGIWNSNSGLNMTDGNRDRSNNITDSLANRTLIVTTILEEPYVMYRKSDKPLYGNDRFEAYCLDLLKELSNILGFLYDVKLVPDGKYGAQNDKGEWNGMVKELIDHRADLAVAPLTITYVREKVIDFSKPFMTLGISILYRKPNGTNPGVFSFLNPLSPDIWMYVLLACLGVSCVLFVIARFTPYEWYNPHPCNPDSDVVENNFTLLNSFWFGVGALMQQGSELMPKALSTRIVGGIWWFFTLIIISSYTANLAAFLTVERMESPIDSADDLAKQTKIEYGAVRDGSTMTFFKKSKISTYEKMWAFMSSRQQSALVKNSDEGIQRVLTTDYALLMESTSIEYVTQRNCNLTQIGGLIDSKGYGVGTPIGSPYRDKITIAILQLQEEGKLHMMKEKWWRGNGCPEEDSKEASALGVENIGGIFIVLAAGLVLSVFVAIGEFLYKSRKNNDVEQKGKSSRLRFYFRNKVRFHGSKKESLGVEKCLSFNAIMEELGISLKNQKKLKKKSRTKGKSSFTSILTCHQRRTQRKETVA

This test concerns the target rat Glutamate (Kainate, Non-Selective), conducted at France lab site, Grik1 (gene 29559) (UniProt P22756). Nature of the test: ERF_FR_LGIC_rGRIK1: Eurofins (ERF) Ion Channel [3H] Kainic acid Binding LeadHunter Assay for rat Glutamate (Kainate, Non-Selective), conducted at France lab site. On the procedure:
ERF_FR_LGIC_rGRIK1 is a biochemical, single-readout assay that uses extracted gene-proteins in a cell-free assay. Measurements were taken 1 hour after chemical dosing in a 96-well plate. See Glutamate (Kianate, Non-Selective) Rat Ion Channel [3H]- Kainic acid Binding Assay, Cerep.ERF_FR_LGIC_rGRIK1 is an assay component calculated from the ERF_FR_LGIC_rGRIK1 assay. It is designed to measure radioligand binding using a type of binding reporter as detected by scintillation counting with radiometry technology.Data from the assay component ERF_FR_LGIC_rGRIK1 was analyzed at the assay endpoint, ERF_FR_LGIC_rGRIK1, in the positive analysis fitting direction relative to DMSO as the negative control and baseline of activity. Using a type of binding reporter, loss-of-signal activity can be used to understand changes in binding as they relate to gene GRIK1. To generalize the intended target to other relatable targets, this assay endpoint is annotated to the ion channel intended target family, where the subfamily is ligand-gated (glutamate, Ionotropic).
Glutamate kainite receptor containing membranes are prepared from brain cortices from male Wistar rats in Tris-HCl buffer pH 7.4. A 10 mg aliquot is incubated with 5 nM [3H]Kainic acid for 60 minutes at 4C. […] Membranes are filtered and washed, the filters are then counted to determine [3H]Kainic acid specifically bound.
For `O=C(/C=C/c1ccc(O)cc1)CC(=O)/C=C/c1ccc(O)cc1`, the AC50 was 2870 nM (active).
